# Data taken from PubChem BioAssay (NCI).
# About 79,000 compounds went through this panel and 15% of them were active in at least one assay; those are over-represented in the sample as a whole. A number with no mark means an inactive call. Activity calls are given as the source filed them. No stated cut-off is given here; in the data, active means growth inhibition above about 70%; inactive means the rest.
# Tests used:
# [1] = NCI Yeast Anticancer Drug Screen. Data for the rad50 strain (AID 155);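 further: 0% = growth of vehicle-only cultures of the same strain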; conditions: S. cerevisiae rad50 strain growth inhibition, hits give high values
# In short: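 Relative growth inhibition (compound vs vehicle) was measured in yeast with a defined repair-gene alteration.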
# [2] = NCI Yeast Anticancer Drug Screen. Data for the mec2-1 strain (AID 157); conditions: S. cerevisiae mec2-1 strain, hits give high values
# In short: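 mec2-1 yeast strain, carrying an alteration in DNA damage repair or cell cycle control, was exposed to compounds; growth inhibition was measured relative to vehicle-treated controls.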
# [3] = NCI Yeast Anticancer Drug Screen. Data for the sgs1 mgt1 strain (AID 161);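 further: 0% = growth of cultures given vehicle only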; conditions: S. cerevisiae sgs1 mgt1 strain, hits give high values
# In short: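 Compounds are added to genetically altered yeast, and growth is compared with cultures given vehicle alone to give percent inhibition.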
# [4] = NCI Yeast Anticancer Drug Screen. Data for the cln2 rad14 strain (AID 165);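 further: 0% = growth equal to vehicle treated cultures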; conditions: S. cerevisiae cln2 rad14 strain, hits give high values
# In short: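 Yeast carrying cln2 and rad14 alterations (cell cycle control and DNA damage repair) were exposed to compounds. Growth inhibition was measured against vehicle-treated controls.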
# [5] = NCI Yeast Anticancer Drug Screen. Data for the bub3 strain (AID 167); conditions: S. cerevisiae bub3 mutant strain, hits give high values
# In short: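 Screening used yeast with an engineered genetic alteration affecting cell cycle control. Compound-exposed cultures were compared with vehicle cultures, and reduced growth was taken as inhibition.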
# [6] = NCI Yeast Anticancer Drug Screen. Data for the mlh1 rad18 strain (AID 175); conditions: S. cerevisiae mlh1 rad18 strain growth inhibition, hits give high values
# In short: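 Growth inhibition of the yeast strain was measured after compound exposure and expressed relative to vehicle-treated controls. The strain carries defined defects in DNA damage repair.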
# [7] = at 5.0 µM (retest, dose inferred, filed as 0.5)
# [8] = at 50.0 µM (retest, dose inferred, filed as 5.0)
SMILES,"growth inhibition [1, 7]","growth inhibition [1, 8]",growth inhibition ([1]; at 50.0 µM),"growth inhibition [2, 7]","growth inhibition [2, 8]",growth inhibition ([2]; at 50.0 µM),"growth inhibition [3, 7]","growth inhibition [3, 8]",growth inhibition ([3]; at 50.0 µM),"growth inhibition [4, 7]","growth inhibition [4, 8]",growth inhibition ([4]; at 50.0 µM),"growth inhibition [5, 7]","growth inhibition [5, 8]",growth inhibition ([5]; at 50.0 µM),"growth inhibition [6, 7]","growth inhibition [6, 8]",growth inhibition ([6]; at 50.0 µM)
CC(=O)c1ccc([As]=O)cc1 (centres undefined),16%,100% (active),99.8% (active),19%,100% (active),99.8% (active),13%,99% (active),99.8% (active),-9%,99% (active),99.4% (active),-8%,100% (active),99.5% (active),14%,100% (active),99.5% (active)
CCC[CH2][Sn]1([CH2]CCC)[O]CC(CN2CCOCC2)[O]1 (centres undefined),27%,34%,87.7% (active),17%,35%,91% (active),34%,41%,91% (active),26%,31%,88.8% (active),22%,27%,90.3% (active),45%,44%,88.8% (active)
CCCCOOC(=O)c1ccccc1C(=O)OOCCCC,47%,99% (active),99.3% (active),33%,100% (active),99.5% (active),41%,100% (active),99% (active),51%,99% (active),98.7% (active),30%,100% (active),99.5% (active),70% (active),99% (active),98.8% (active)
[O]=[Sb]([OH])([OH])[c]1ccc(NC2OC(CO)C(O)C(O)C2O)cc1 (centres undefined),0%,-6%,6.45%,0%,-2%,5.65%,-1%,-20%,-13.8%,0%,-12%,-0.2%,2%,-1%,91.8% (active),1%,-3%,-10.4%
CC(=O)Nc1ccc([As](O[As](c2ccc(NC(C)=O)cc2)c2ccc([N+](=O)[O-])cc2)c2ccc([N+](=O)[O-])cc2)cc1 (centres undefined),99% (active),100% (active),98.7% (active),99% (active),100% (active),99.7% (active),100% (active),99% (active),99.5% (active),99% (active),99% (active),99.3% (active),99% (active),99% (active),99.4% (active),99% (active),99% (active),99% (active)
O=S(=O)(F)c1cc(Cl)c(O)cc1Cl,-143%,16%,78.3% (active),-45%,48%,57.8%,-61%,60%,79.6% (active),-41%,47%,51.5%,-57%,39%,78.2% (active),-114%,45%,83.2% (active)
C1CCNCC1.O=C([CH-]C(=O)C(F)(F)F)c1ccc2c(c1)C(=O)c1ccccc1-2.O=C([CH-]C(=O)C(F)(F)F)c1ccc2c(c1)C(=O)c1ccccc1-2.O=C([CH-]C(=O)C(F)(F)F)c1ccc2c(c1)C(=O)c1ccccc1-2.O=C([CH-]C(=O)C(F)(F)F)c1ccc2c(c1)C(=O)c1ccccc1-2.[Eu+3],54%,79% (active),70.3% (active),42%,64%,20.2%,15%,58%,52.2%,54%,77% (active),61.5%,34%,71% (active),52.2%,40%,69%,49.1%
CCOC(=O)c1[nH]cnc1/N=N/N(C)N,97% (active),98% (active),86.8% (active),99% (active),99% (active),92% (active),53%,87% (active),90.1% (active),28%,81% (active),89.2% (active),47%,88% (active),89.5% (active),97% (active),97% (active),90% (active)
CCN(CC)C(=S)[S-].CCN(CC)C(=S)[S-].O=C(O)CC([S-])C(=O)O.[Fe+3] (centres undefined),4%,98% (active),61.8%,9%,99% (active),55.8%,35%,99% (active),76.8% (active),30%,98% (active),43.8%,-1%,98% (active),45.7%,38%,98% (active),87.2% (active)
COC(=O)C1=C(C(=O)OC)C2(C)OC1c1ccccc12 (centres undefined),-5%,96% (active),98.2% (active),4%,95% (active),98.1% (active),4%,96% (active),98% (active),0%,92% (active),93.6% (active),7%,98% (active),97% (active),14%,95% (active),98.3% (active)
O=C(Cc1c2ccccc2cc2c1ccc1ccccc12)N(CCCl)CCCl,61%,94% (active),98.8% (active),15%,97% (active),99.3% (active),80% (active),98% (active),99.2% (active),5%,95% (active),94.3% (active),17%,97% (active),98.3% (active),42%,96% (active),99% (active)
CC(Cl)CN1COc2c3c(c4ccccc4c2C1)CN(CC(C)Cl)CO3 (centres undefined),0%,98% (active),83.7% (active),2%,99% (active),68.8%,-3%,99% (active),82.8% (active),0%,95% (active),77.5% (active),0%,98% (active),66.4%,0%,97% (active),81.8% (active)
CC(C=O)[Se]c1ccccc1 (centres undefined),-2%,57%,91.9% (active),8%,53%,77.7% (active),-3%,72% (active),86.2% (active),-9%,48%,48.6%,11%,67%,86.8% (active),12%,73% (active),91.5% (active)
